Out of some 16,000 compounds screened, about 5,700 (36%) were called active. Roughly 24% stayed inconclusive and do not appear here. Calls follow the shape of the dose curve; as a rule, active = well fitted curve in the direction sought with a large enough effect; inconclusive = small, poorly fitted or top-dose-only effect, or effect the other way; inactive = no such curve, though single readings can be large or run the other way. Some of the results follow.
% is scaled to controls: 0 for no effect and ±100 for the full control effect.

Chain of Cytochrome P450 1A2 (Homo sapiens) (P05177 whole entry, looked up): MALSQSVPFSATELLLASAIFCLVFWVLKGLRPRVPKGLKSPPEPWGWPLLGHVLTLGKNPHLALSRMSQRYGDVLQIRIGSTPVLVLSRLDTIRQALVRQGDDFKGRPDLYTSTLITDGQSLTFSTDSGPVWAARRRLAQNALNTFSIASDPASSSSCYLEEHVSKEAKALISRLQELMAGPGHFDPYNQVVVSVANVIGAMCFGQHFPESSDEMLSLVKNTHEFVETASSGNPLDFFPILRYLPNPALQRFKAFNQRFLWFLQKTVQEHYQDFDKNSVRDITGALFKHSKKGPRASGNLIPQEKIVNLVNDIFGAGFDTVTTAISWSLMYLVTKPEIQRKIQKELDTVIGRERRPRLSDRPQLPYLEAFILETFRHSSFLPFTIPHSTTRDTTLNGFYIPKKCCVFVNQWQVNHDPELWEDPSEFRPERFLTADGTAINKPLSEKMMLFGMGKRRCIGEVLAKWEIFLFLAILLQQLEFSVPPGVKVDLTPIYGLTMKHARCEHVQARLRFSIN

The test has as its target Cytochrome P450 1A2 (Homo sapiens) (UniProt P05177). As to the kind of experiment: Cytochrome panel assay with activity outcomes. Conditions: recombinant CYP, pro-luciferin dealkylation, luminescence, p450-cyp1a2; series mostly up to 57.1 µM.
Consider `CC(=O)C1=C(NC(=O)c2ccc(F)cc2)CC2C1C2(C)C` (stereo unspecified), for which the AC50 is 200 nM (active). Still for that read-out and setting: in the case of `CC(C)C(=O)Nc1ccc(C(=O)NNC(=O)C(c2ccccc2)c2ccccc2)cc1` it was “inactive”; in that of `COC(=O)C(C)Sc1ccc2nnc(-c3ccc(F)cc3)n2n1` (stereo unspecified), 794 nM (active). `CC(=O)N1CCC2(CC1)CCN(c1ccncc1)CC2`: the AC50 entry is “inactive”. As for `NS(=O)(=O)c1cc2c(cc1Cl)N[C@@H]([C@@H]1C[C@@H]3C=C[C@H]1C3)NS2(=O)=O`, the AC50 entry was “inactive”. As for `COc1ccccc1CN1CCCC2(CCN(C(=O)c3cnccn3)CC2)C1`, the AC50 entry is “inactive”. Regarding `CC1(C)O[C@@H]2O[C@H]([C@H](O)CO/N=C3/[C@H]4O[C@@H]4[C@@H](O)[C@H]4[C@H]3CCn3c(=O)n(-c5ccccc5)c(=O)n34)[C@@H](O)[C@@H]2O1`, the activity, negative = inhibition is -7.71% [at 11.4 µM] (inactive). Regarding `CCOC(=O)c1c(NC(=S)Nc2ccccc2)sc2c1CCN(CCc1ccccc1)C2`, the AC50 is 15800 nM (active). Take `Cn1c(-c2ccc3c(c2)OCO3)cc(=O)c2ccccc21`: the concentration at half-maximal activity (AC50) is 5010 nM (active). The same measure, in the same setting: in the case of `CCSc1nnc(NC(=O)Cc2ccc(OC)c(OC)c2)s1` it was “inactive”; in that of `CC(C)(C)OC(=O)N1CCCC1C(=O)NCCc1ccccc1` (stereo unspecified), “inactive”. With `Cc1nc2cnc(N3CCNCC3)nc2n(Cc2cccs2)c1=O`, the AC50 was 631 nM (active). Take `CC(C)NC(=O)N1CCCC2(CCN(S(=O)(=O)c3ccccc3)CC2)C1`: the AC50 entry is “inactive”. Turning to `O=C(O)CSc1cc(C(F)(F)F)nc(-c2ccccn2)n1`, the AC50 result is “inactive”. On to `N[C@@](CC(=O)O)(Cc1ccccc1)C(=O)O`, for which the activity, negative = inhibition was -13.4% [at 2.29 µM] (inactive).

`O=S1(=O)N[C@H]2CC[C@@H]3NS(=O)(=O)N[C@H]4CC[C@H](N1)N4S(=O)(=O)N23`: the activity, negative = inhibition is 2.05% [at 11.4 µM] (inactive). For the compound `c1cncc(CNc2cc(-c3ccoc3)ncn2)c1`, the AC50 is 3160 nM (active). For the compound `CC(C)NC(=O)c1ccccc1NC(=O)/C=C/c1ccc([N+](=O)[O-])cc1`, the AC50 entry is “inactive”.

Consider `Cc1ccccc1NC1=NC(=S)N(c2ccccc2)C12CCOC(C)(C)C2` (stereo unspecified), for which the AC50 result is “inactive”. Still for that read-out and setting: the result for `O=c1cnc2cnc(N3CCOCC3)nc2n1Cc1cccs1` reads 2510 nM (active); that for `CN1CCN(c2ncc3nc(CCc4ccccc4)c(=O)n(Cc4cccs4)c3n2)CC1`, 15800 nM (active); that for `O=C(c1cccc(F)c1)N1CCC2(CCCN(Cc3nccs3)C2)CC1`, “inactive”.

For `Cc1cc(C)cc(Oc2nn[nH]n2)c1`, the AC50 entry is “inactive”.

Consider `CCNc1ncc2nc(-c3ccc(F)cc3)c(=O)n(C[C@H]3CCCO3)c2n1`, for which the AC50 is 1260 nM (active).

Regarding `O=C(Cc1ccc(Cl)cc1)N1CCN(C(=O)c2ccco2)CC1`, the AC50 entry was “inactive”. As for `CC(C)=CCC/C(C)=C/CO/N=C1/C[C@@H](O)[C@@H](O)[C@@H]2[C@H]3C(=O)N(c4ccc(F)cc4F)C(=O)[C@@H]3CC[C@H]12`, the activity, negative = inhibition is -0.361% [at 11.4 µM] (inactive).

For `NCCCNCCCCNCCCN`, the AC50 entry was “inactive”. As to `CCCn1cnc2c(SCc3ccc(Cl)cc3)nc(N)nc21`, the concentration at half-maximal activity (AC50) is 1260 nM (active).

As for `CCNc1nc(NCC)nc(N(C)N)n1`, the half-maximal activity concentration (AC50) was 708 nM (active). On to `COc1ccc(Cc2c(N)nc(N)nc2N)cc1`, for which the AC50 entry was “inactive”. The same measure, in the same setting: the result for `Cn1c(/C(C#N)=C(\O)c2ccc(S(=O)(=O)N3CCCCC3)cc2)nc2ccccc21` reads “inactive”. Regarding `CN(C)CC/C=C1\c2ccccc2CSc2ccccc21`, the AC50 entry is “inactive”.

In the case of `CCCN(C/C=C\I)[C@@H]1CCc2cccc(O)c2C1`, the half-maximal activity concentration (AC50) is 2510 nM (active). For `CO/N=C(\C(=O)N[C@@H]1C(=O)N2C(C(=O)[O-])=C(C[N+]3(C)CCCC3)CS[C@@H]12)c1csc(N)n1`, the activity, negative = inhibition was 0.691% [at 25.6 µM] (inactive). For the compound `Cn1c(/C=N/NC(=O)c2ccccc2Br)nc2ccccc21`, the AC50 is 2510 nM (active). Turning to `Cc1ccc2c(c1)N(CC(=O)NCc1cccs1)C(=O)C(C)O2` (stereo unspecified), the AC50 is 5010 nM (active). In the case of `COc1ccccc1CN1CC[C@@]2(CCCN(S(C)(=O)=O)C2)C1`, the AC50 result was “inactive”. On to `Cc1ccc(CNC(=O)CN2C(=O)COc3ccc(C)cc32)cc1`, for which the AC50 was 3160 nM (active). Turning to `CN1CCN(c2ncc3nc(CCc4ccccc4)c(=O)n(C)c3n2)CC1`, the half-maximal activity concentration (AC50) was 12600 nM (active). On the same count and under the same terms, in the case of `CCN1CCC[C@H]1CNC(=O)c1c(OC)ccc(Br)c1OC` it was “inactive”. In the case of `Brc1ccc(/C=C/C=N/Nc2nc3ccccc3s2)cc1`, the AC50 was 2240 nM (active). For the compound `CCOC(=O)c1cnc(SCCc2ccccc2)nc1N`, the concentration at half-maximal activity (AC50) is 25100 nM (active). For `O=C(CN1C(=O)C2C3C=CC(C3)C2C1=O)Nc1ccc(C(=O)O)cc1` (stereo unspecified), the AC50 result was “inactive”. Consider `Cc1ccc(C(=O)N/N=C/c2nc3ccccc3n2C)cc1`, for which the AC50 was 7080 nM (active). Consider `Cc1nc2cnc(N3CCOCC3)nc2n(Cc2cccs2)c1=O`, for which the concentration at half-maximal activity (AC50) was 2000 nM (active). On to `COC(=O)CSc1ccc2nnc(-c3ccc(F)cc3)n2n1`, for which the AC50 was 1580 nM (active). In the case of `NC(N)=NC(N)=Nc1ccc(S(N)(=O)=O)cc1`, the activity, negative = inhibition is -9.8% [at 11.4 µM] (inactive).

For the compound `O=C(Nc1cccn2ncnc12)c1ccc(Cl)cc1Cl`, the AC50 result is “inactive”. Take `Cc1nc2cnc(N3CCN(C)CC3)nc2n(Cc2cccs2)c1=O`: the AC50 was 12600 nM (active). As to `O=C(NNC(=O)c1ccccc1-n1cccc1)c1ccccc1`, the AC50 result is “inactive”. With `c1ccc(CNc2cc(-c3ccoc3)ncn2)cc1`, the AC50 is 25100 nM (active). For the compound `Cc1ccc(NC(=O)CC2CS(=O)(=O)CC2CC(=O)Nc2ccc(C)c(C)c2)cc1C` (stereo unspecified), the AC50 entry is “inactive”.

For `CN1C(=O)CC[C@@H]1c1cccnc1`, the AC50 result was “inactive”.

`c1csc(CNc2cc(-c3ccoc3)ncn2)c1`: the AC50 is 2000 nM (active). For the compound `CCN(CC)C(=O)CSc1nc(O)cc(=O)n1CC`, the AC50 entry was “inactive”. Turning to `CCNc1ncc2nc(-c3ccc(Cl)cc3)c(=O)n(C[C@H]3CCCO3)c2n1`, the AC50 is 794 nM (active). Regarding `Cc1ccc2c(c1)N(CCC(=O)NCc1cccnc1)C(=O)CO2`, the AC50 is 3160 nM (active). For the compound `O=C(Oc1ccc2ccccc2c1Br)N1CCCCCC1`, the AC50 is 4470 nM (active). For the compound `Cc1ccccc1/C=N\NC(=O)c1csnn1`, the AC50 was 1000 nM (active).

`CCCC1S/C(=N/N=C/c2ccc(OC)cc2)N(Cc2ccc(OC)cc2)C1=O` (stereo unspecified): the AC50 entry is “inactive”. Take `Oc1ccc(Cl)cc1C=Nc1cnc2ccccc2c1`: the activity, negative = inhibition was -13.2% [at 2.29 µM] (inactive). Consider `Cc1ccc2c(c1)N(CCC(=O)NCc1ccc3c(c1)OCO3)C(=O)CO2`, for which the AC50 is 15800 nM (active). With `O=C(CCn1nc(-c2ccc(Cl)cc2)c2ccccc2c1=O)NCCN1CCOCC1`, the AC50 result is “inactive”. Still for that read-out and setting: the result for `CCCCCC(=O)N1CC2(CC(c3cccc(NC(=O)c4ccccc4)c3)=NO2)C[C@@H]1C(N)=O` (stereo partly specified) reads “inactive”; that for `C[C@@H](C(=O)O)c1ccc(C[C@@H]2CCCC2=O)cc1`, “inactive”; that for `COc1cc(C(=O)NCCC(=O)NCc2ccc3c(c2)OCO3)cc(OC)c1OC`, 20000 nM (active).

One may read the AC50 as the concentration giving half of the maximal activity seen.

The values are drawn from PubChem BioAssay AID1851 (National Center for Advancing Translational Sciences (NCATS), 2009).
